Screening results as filed in PubChem.
NPR1 antag: Natriuretic polypeptide receptor (hNpr1) antagonism - Primary qHTS; AID 1347048, 2019; hit rate 1.6% among 76,000; Potency, µM (doses to about 46.3 µM), inactives show at the highest dose activity change, negative = inhibition, most hits filed as inhibitors; Atrial natriuretic peptide receptor 1 (Homo sapiens), P16066; HEK293 hNpr1 GloSensor cGMP, ANP-stimulated luminescence; calls by dose curve; further: on the % scale 0 is the no-effect control and ±100 the full control effect; nearly all actives have a fitted effect of over 60% in size
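Compound pre-incubated 30 min at room temperature on GloSensor-loaded HEK293 cells stably carrying hNpr1 and the pGS-40F cGMP biosensor. Stimulation uses hNppA at 0.1 nM final; luminescence is taken at baseline and 20 min post-agonist.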
NIH3T3 tox: Cytotoxic Profiling in NIH 3T3 Cell Line of Diverse Libraries Using Quantitative High-Throughput Screening. NIH 3T3 viability, CellTiter-Glo ATP luminescence, 48-72 h. Potency, µM (highest dose often 96.7 µM), for inactives: at the highest dose activity change, negative = cytotoxicity, most hits filed as inhibitors. hit rate 4.3% among 94,000; further: on the % scale 0 is the no-effect control and ±100 the full control effect; nearly all actives have a fitted effect of over 55% in size
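Luminescent ATP readout (CellTiter-Glo, 10 min RT) after 48 or 72 hr compound exposure of NIH 3T3 cells seeded at 400 cells/well in 1536-well format; quantitative HTS.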
HEK cytotox: Cytotoxic Profiling in HEK 293 Cell Line of Diverse Libraries Using Quantitative High-Throughput Screening; HEK 293 viability, ATP luminescence (CellTiter-Glo), 48-72 h; Potency, µM (top dose mostly 115 µM), for the others: at the top dose activity change, negative = cytotoxicity, most hits filed as inhibitors; hit rate 6.6% among 94,000; AID 1345083, 2018; further: on the % scale 0 is the no-effect control and ±100 the full control effect; nearly all actives have a fitted effect of over 60% in size
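Cells seeded first (HEK 293, 250 cells/well), then compound added by pintool. Incubation ran 48 or 72 hr at 37 degree Celsius. CellTiter-Glo was added and luminescence imaged after 10 min at room temperature.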
Luciferase inh: Firefly luciferase inhibition profiling of diverse chemical library using quantitative high-throughput screening; Luciferin 4-monooxygenase (Photinus pyralis), P08659; Potency, µM (series often up to 115 µM), hits mostly inhibitors; hit rate 2.5% among 76,000; purified P. pyralis luciferase, luminescence, biochemical; AID 1347043, 2019; further: on the % scale 0 is the no-effect control and ±100 the full control effect; nearly all actives have a fitted effect of over 65% in size
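Purified P. pyralis luciferase (10nM final) in 50mM Tris acetate pH 7.5, 10mM Mg acetate, 0.01% Tween-20, 0.05% BSA with 10uM D-luciferin and 10uM ATP. Compounds titrated qHTS. Luminescence imaged on CCD.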
GPT2 inhibitor: Primary qHTS assay for inhibitors of Glutamate pyruvate transaminase 2 (GPT2); Alanine aminotransferase 2 (Homo sapiens), Q8TD30; hit rate 0.25% among 100,000; Potency, µM (top dose mostly 57.7 µM), for the others: top-dose activity change, negative = inhibition, usual class: inhibitors; AID 1671188, 2021; Recombinant GPT2, coupled pyruvate oxidase/HRP Amplex Red fluorescence; further: on the % scale 0 is the no-effect control and ±100 the full control effect; nearly all actives have a fitted effect of over 60% in size
Target sequence (Q8TD30 whole entry, looked up): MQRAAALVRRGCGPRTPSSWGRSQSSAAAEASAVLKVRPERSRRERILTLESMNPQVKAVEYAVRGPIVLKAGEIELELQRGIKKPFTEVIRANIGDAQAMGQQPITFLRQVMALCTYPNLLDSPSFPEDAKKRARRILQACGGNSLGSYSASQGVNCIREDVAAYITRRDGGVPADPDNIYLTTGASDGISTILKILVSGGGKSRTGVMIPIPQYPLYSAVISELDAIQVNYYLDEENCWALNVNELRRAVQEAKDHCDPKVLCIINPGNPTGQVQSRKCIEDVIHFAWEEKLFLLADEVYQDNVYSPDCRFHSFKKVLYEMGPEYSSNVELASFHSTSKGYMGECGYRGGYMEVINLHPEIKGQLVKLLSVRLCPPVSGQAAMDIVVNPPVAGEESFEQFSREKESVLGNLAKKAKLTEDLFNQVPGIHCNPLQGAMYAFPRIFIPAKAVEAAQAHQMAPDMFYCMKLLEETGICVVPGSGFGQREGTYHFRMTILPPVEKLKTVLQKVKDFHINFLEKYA
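GPT2 10ng/uL, a-KG 250uM, L-Ala 2mM, HEPES pH7.5 + 0.0001% Tween; 30 min RT. Then Amplex mix (PO/HRP/ThPP), 30 min RT dark, fluorescence. AOA 50uM used as positive control.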
NPR1 antag cnf: Natriuretic polypeptide receptor (hNpr1) antagonism - Confirmation. Potency, µM (series often up to 57.6 µM), inactives show top-dose activity change, negative = inhibition, actives largely listed as inhibitors. shares compounds with NPR1 antag. hit rate 76% among 1,400. HEK293 hNpr1 cGMP GloSensor luminescence, ANP-stimulated; calls by dose curve; further: nearly all actives have a fitted effect of over 70% in size
Npr2 selectivity: Natriuretic polypeptide receptor (hNpr2) antagonism - Subtype selectivity assay. shares compounds with NPR1 antag. HEK293 hNpr2 GloSensor cGMP luminescence, CNP-stimulated. Potency, µM (titrated, usually from 57.6 µM), for the others: top-dose activity change, negative = inhibition, usual class: inhibitors. hit rate 67% among 1,400; calls by dose curve; further: nearly all actives have a fitted effect of over 70% in size
FLuc counter: Natriuretic polypeptide receptor (hNpr1) antagonism - Confirmation firefly luciferase (FLuc) inhibition counterscreen. shares compounds with NPR1 antag. purified FLuc enzyme, luminescence, Km substrate. Potency, µM (titrated, usually from 57.6 µM), inactives show at the highest dose activity change, negative = inhibition, usual class: inhibitors. hit rate 0.7% among 1,400. AID 1347047, 2019; further: series mostly up to about 58 µM; 0% is about no effect
GloSensor cGMP: Natriuretic polypeptide receptor (hNpr1) antagonism - Counterscreen GloSensor control cell line; hit rate 69% among 1,400; Potency, µM (top dose mostly 57.6 µM), for inactives: at the highest dose activity change, negative = inhibition, most hits filed as inhibitors; HEK293 GloSensor cGMP, SNP-stimulated, luminescence; shares compounds with NPR1 antag; calls by dose curve; further: on the % scale 0 is the no-effect control and ±100 the full control effect; nearly all actives have a fitted effect of over 70% in size
* = called active by the depositor; i = inactive; ? = inconclusive; . = not tested or not shown; [ ] = another dose, or the depositor's remark. Only some compounds are listed: those with a hit (about 10% of all), similar ones and a draw of the others. Unless noted, the call rests on the fitted dose curve; in most records, active means well fitted curve in the direction sought with a large enough effect; inconclusive means small, poorly fitted or top-dose-only effect, or another doubt; inactive means no such curve, though single readings can be large; an effect the other way counts as inactive or inconclusive. Potency means the concentration at half of the fitted maximal effect.

SMILES | NPR1 antag | NIH3T3 tox | HEK cytotox | Luciferase inh | GPT2 inhibitor | NPR1 antag cnf | Npr2 selectivity | FLuc counter | GloSensor cGMP
COc1ccc(NC(=O)c2ccc3c(c2)N(S(=O)(=O)c2ccccc2)CC3)cc1 | 10µM* | -2% | ? | i | i | 24µM* | 24µM* | -14% | 22µM*
CN(C)c1cccc(Oc2nnnn2[C@H]2CO[C@H]3[C@@H]2OC[C@@H]3NC(=O)c2ccccc2)c1 | 13µM* | -29% | ? | i | i | ? | ? | -3% | ?
CCOc1ccc(C(=O)N2CCC(Cc3nc(-c4cccc(OC)c4)no3)CC2)cc1 | 7.1µM* | ? | ? | i | -8% | 9.7µM* | 12µM* | -1% | 9.7µM*
O=C(c1ccc(Cl)cc1)N1CCC(n2cc(-c3nc(-c4ccccc4)no3)nn2)CC1 | 16µM* | ? | ? | i | 4% | 22µM* | 22µM* | -19% | 22µM*
Cc1nn2c(c1-c1cccnc1N1CCOCC1)N(CCc1ccccc1)CCC2 | 4µM* | ? | 25µM* | i | i | 35µM* | 31µM* | -6%[86.2 µM] | ?
O=C(CCC1CCN(S(=O)(=O)c2ccccc2)CC1)NC1CCCCCC1 | -20% | ? | ? | i | -7% | . | . | . | .
Cc1ccc(N2CCN(C(=O)c3cc4n(n3)CC(c3ccc(Cl)cc3)OC4)CC2)c(C)c1 (centres undefined) | -29% | ? | ? | i | 3% | . | . | . | .
CC(C)NC(=O)c1cc(-c2ccc([S+](C)(=O)[O-])cc2)c2cccn2n1 | . | ? | ? | . | 5% | . | . | . | .
CN(C)c1ccc(C(=O)N[C@H]2C[C@@H](c3nc(-c4ccc5ccccc5c4)no3)N(C)C2)cc1 | -11% | ? | ? | i | -7% | . | . | . | .
COc1ccc(-n2nc3n(c2=O)CCN(Cc2ccc(N(C)C)cc2)C3)cc1 | . | -16% | -21% | . | i | . | . | . | .
CN(Cc1ccon1)C(=O)C1CCN(C(=O)C2CCC2)CC1 | 1% | 3% | -2% | i | 1% | . | . | . | .
O=C(NCc1cccc(Cl)c1)c1ccc2nnc(C3CCOCC3)n2c1 | . | -36% | 2% | . | . | . | . | . | .
O=C(NCCc1ccccn1)c1cc2n(n1)CC(c1ccc(Br)cc1)OC2 (centres undefined) | 11µM* | ? | ? | i | -3% | 22µM* | 24µM* | -13% | 24µM*
O=C(c1ccc(F)cc1)N1CCCC(n2cc(-c3nc(-c4ccccc4)no3)nn2)C1 (centres undefined) | ? | ? | ? | ? | 2% | 24µM* | 24µM* | ? | 24µM*
O=C1COc2ccc(Nc3ccc(Cl)cc3)nc2CN1Cc1nc2ccccc2s1 | ? | 40µM* | 32µM* | i | -13%[88.5 µM] | ? | ? | -3%[86.2 µM] | ?
CCCC(NC(C)=O)c1nc(CC(N)=O)nn1-c1ccc(F)cc1F (centres undefined) | -4% | i | -4% | i | -13% | . | . | . | .
COc1cccc(CN2CCC(Oc3ccccc3-c3nc(-c4ccncc4)no3)C2)c1 (centres undefined) | ? | 25µM* | ? | i | 1% | ? | ? | ? | 0%
O=C(CCc1ccccc1)N1CC(Oc2ccc(-c3noc(C4CC4)n3)cc2)C1 | 14µM* | ? | 28µM* | i | i | 15µM* | 17µM* | 2% | 15µM*
CCN1c2cc(C(=O)Nc3cccc(F)c3)ccc2C(=O)N2CCCCC21 (centres undefined) | 0% | ? | ? | ? | -1% | . | . | . | .
CC1CCN(c2ncnc3c2CN(c2ccccc2)C(=O)N(C)C3)C1 (centres undefined) | 4%[70.6 µM] | -22%[138 µM] | -22%[172 µM] | i | i | . | . | . | .
COCC1CN(S(=O)(=O)c2cccc(C#N)c2)CC12CCNCC2 (centres undefined) | 1% | 3% | i | i | i | . | . | . | .
COc1ccc(C(=O)N2CCCN(c3cc(-c4ccc(F)cc4)[nH]n3)CC2)c(C)c1 | 5.6µM* | ? | ? | i | ? | 11µM* | 12µM* | 0% | 6.9µM*
COc1ccc(-c2ccnc(N[C@H]3CO[C@H]4[C@@H]3OC[C@H]4OC(=O)Nc3ccc(C(C)=O)cc3)n2)cc1 | 10µM* | -32% | ? | i | -1% | 11µM* | 15µM* | 1% | 9.7µM*
Cc1nn(C)c(C)c1S(=O)(=O)N1CCCCCCn2c(nnc2-c2ccc(F)cc2)CC1 | -12% | -25% | -24% | i | ? | . | . | . | .
OC(c1ccccc1)c1cn(C2CCN(Cc3cnc4ccccc4c3)CC2)nn1 (centres undefined) | 0% | ? | -25% | i | 4% | . | . | . | .
Cc1ccc(-c2cc3c(=O)n(CCNC(=O)c4cc(F)ccc4F)ccn3n2)c(C)c1 | -20% | -19% | -10% | ? | i | . | . | . | .
CCN1C[C@H]2COc3cc(OC)ccc3[C@H]2N(C(=O)C2CCC2)CCC1=O | . | ? | -6% | . | . | . | . | . | .
CC(Oc1ccccc1)C(=O)N1CCC(n2cc(-c3nc(-c4ccccc4)no3)nn2)CC1 (centres undefined) | 18µM* | ? | 20µM* | i | -7% | 24µM* | 22µM* | -24% | 24µM*
FC(F)(F)c1ccc(O[C@H]2COCCN(c3nc4ccccc4o3)C2)nc1 | 35µM* | ? | 100µM* | i | 3%[88.5 µM] | 40µM* | 35µM* | 0%[86.2 µM] | 35µM*
COc1ccc(CN2CCc3nc(C(=O)NCc4ccncc4)oc3CC2)cc1 | ? | ? | ? | i | -9%[88.5 µM] | . | . | . | .
